# Measured values taken from the supplement of paper PMC7866885, “A novel bicyclic 2,4-diaminopyrimidine inhibitor of Streptococcus suis dihydrofolate reductase” (PeerJ, 2021).
# ± gives the standard deviation.
# Legend:
# [1] = tested on: Streptococcus suis HE06; assay: percent growth relative to DMSO control; higher = less growth inhibition; conditions: 10 µM; incubation time 18 h
# Protocol: (§1)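 CLSI broth microdilution: 5x10^4 CFU of Streptococcus suis (strain P1/7 or HE06) incubated with 10 µM Pathogen Box compound in cation-adjusted Mueller Hinton broth, 37 °C, 5% CO2, 18 h. Growth read as OD600 and expressed as percent of the DMSO-treated control (100%); mean ± SD of three independent experiments.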
# [2] = tested on: Streptococcus suis P1/7; assay: as above; conditions: 10 µM; incubation time 18 h
# Protocol: as §1
Structure (SMILES),percent growth [1] [%],percent growth [2] [%]
O=C(Nc1cnc2ccccc2c1)c1cccc(-n2cnnn2)c1,110 ± 2.4,106 ± 28
COc1cncc(-c2cncc(N3CCN(c4ccncc4)CC3)n2)c1,87.2 ± 26,64.3 ± 15
COc1ccc(-c2cncc3ccc(C(=O)NCCCn4ccnc4)nc23)cc1,103 ± 28,70.1 ± 27
c1ccc(C[C@@H]2CN(c3nccc(Oc4ccc(-n5ccnc5)cc4)n3)CCN2)cc1,93.3 ± 12,90.5 ± 21
N#CCN(CCCCN1CCN(c2ccc(F)cc2)CC1)C(=O)OCc1ccccc1,93.7 ± 14,75.8 ± 19
Clc1cccc(C(c2ccc(CN3CCNCC3)cc2)n2ccnc2)c1 (stereo not given),96.6 ± 38,76.7 ± 5.8
COc1cc(C2=NCCN2)ccc1-c1cn(-c2cccc(C3=NCCN3)c2)nn1,82.9 ± 23,73 ± 4.1
Cc1nn(C(=O)Nc2cccc(C(F)(F)F)c2)c(C)c1Sc1ncccn1,25.4 ± 40,-0.122 ± 0.21
COc1ccc(N(CCc2cccc(C)n2)C(C)=O)cc1,112 ± 54,62.6 ± 12
COc1ccccc1OCCCCn1c(C2CC2)nc2ccccc21,102.6 ± 0.9,102 ± 21
CC(C)=CCC/C(C)=C\CNCCNC1C2CC3CC(C2)CC1C3 (stereo not given),0.0687 ± 0.12,-0.0282 ± 0.049
COc1cccc(CC(=O)N2CCC(n3c(C)nc4ccc(F)cc43)CC2)c1,104 ± 52,65.2 ± 15
CCN(CC)S(=O)(=O)c1ccc(C(=O)Nc2cc(C)nn2-c2nc(C)c(C)c(=O)[nH]2)cc1,0.274 ± 0.47,3.31 ± 3.3
O=C(NCCN1CCCC1)c1cc(NCCCCN2CCC(F)(F)CC2)nc2ccc(Cl)cc12,93 ± 6.6,79.3 ± 14
CCCS(=O)(=O)N1CCC(CO)(Cc2ccccc2C(F)(F)F)CC1,99.2 ± 19,82.4 ± 27
CC(C)(C)n1nc(Cc2cccc3ccccc23)c2c(N)ncnc21,90.1 ± 3.1,87.7 ± 16
Cc1cc(NC(=O)c2ccc(Oc3ccc(Cl)cc3O)o2)no1,108 ± 22,124 ± 65
CCC(Sc1nc2ccccc2o1)C(=O)Nc1nccs1 (stereo not given),0,9.43 ± 16
C[C@H](c1ccc2c(c1)CCCC2)N(C)c1ncc2c(N)nc(N)nc2n1,84.7 ± 9.1,76.6 ± 18
COc1ccc(-c2nnc3ccc(-c4cccc(C(C)C)c4)cn23)cc1OC,97.1 ± 15,68 ± 20
Cc1ccc2[nH]c(C3CCCNC3)c(-c3ccncc3)c2c1 (stereo not given),108 ± 31,89.8 ± 7.2
CC[P](CC)(CC)=[Au][S][C@H]1O[C@@H](COC(C)=O)[C@H](OC(C)=O)[C@@H](OC(C)=O)[C@@H]1OC(C)=O,4.65 ± 3,1.51 ± 1.8
O=C(Nc1nnc(-c2ccc(Cl)s2)o1)c1ccc(Cl)s1,1.06 ± 1.1,3.26 ± 4.9

Structure (SMILES),percent growth [1] [%],percent growth [2] [%]
O=C(NCCc1c[nH]c2ccccc12)c1cc2ccccc2oc1=O,104 ± 6,74.1 ± 8.7
O=C(NC1=NCCS1)c1sc2cc(F)ccc2c1Cl,93.8 ± 5.2,88.6 ± 14
CC(C)(C)n1nc(-c2ccccc2)c2c(N)ncnc21,79.7 ± 12,84.5 ± 20
CC(C)(C)CN1C(=O)C(c2ccccc2)(c2ccccc2)N=C1N,46.1 ± 39,49.6 ± 44
c1ccc(Oc2ccc(-c3cc(CN4CCOCC4)[nH]n3)cc2)cc1,90.8 ± 3.9,95.7 ± 15
CCN(CC)C(=O)N1CCN(C)CC1,92.6 ± 6.9,91.1 ± 17
CCCCc1ccc(C(=O)Nc2nccc3ccccc23)nc1,32.4 ± 32,13.4 ± 21
CCN(CC)CCCCCCNc1cc(OC)cc2c(C)ccnc12,81.6 ± 14,83.2 ± 15
Cc1cccnc1NC(=O)c1cccc(OCc2c(C)noc2C)c1,81.4 ± 11,96.3 ± 39
c1ccc(Oc2ccc(-c3cc(N4CCOCC4)[nH]n3)cc2)cc1,81.2 ± 21,61.7 ± 32
CNC(=O)C1Cc2c([nH]c3cc(Cl)ccc23)C2(CCN(CCc3ccccc3)CC2)N1 (stereo not given),95.5 ± 23,77.4 ± 9
Cc1ccc2nc(C)c(-c3ccn(Cc4ccccc4)n3)n2c1,90 ± 35,62.9 ± 23
COC(=O)c1c(NC(=O)c2cc3ccccc3oc2=O)sc2c1CCN(Cc1ccccc1)C2,84.2 ± 11,149 ± 81
Clc1ccc(CCNc2cc(-c3ccccc3)nc3ncnn23)cc1,79.8 ± 10,81.5 ± 18
CCN(CC)S(=O)(=O)c1ccc(Cl)c(C(=O)Nc2ccc3nc(C)sc3c2)c1,83.9 ± 6.7,138 ± 70
COc1cccc(NC(=O)c2c(NC(=O)c3cccnc3)sc3c2CCC3)c1,98.2 ± 24,86.6 ± 15
CC(C)(C)c1cc(C(=O)N2CCN(c3nccnc3C#N)CC2)n(Cc2ccccc2)n1,93.1 ± 32,91.6 ± 34
Cc1cc(Cl)c(S(=O)(=O)N2CCCC2)cc1OCC(=O)NC1CCCCC1,87.7 ± 22,63.6 ± 18
CC(=O)Nc1ccc(NC(=O)c2cc(-c3cc(Cl)ccc3O)[nH]n2)cc1,96.5 ± 11,104 ± 13
CC(=O)N1CCN(c2ccc(Oc3ccc(Cl)cc3O)cc2)CC1,142 ± 58,95.7 ± 30
CC(C)c1ncc(-c2ccncc2)c([C@H]2CC[C@H](CNC(=O)c3cccnc3)CC2)n1,82.4 ± 8.9,125 ± 64
COC(=O)C1=C(C)NC(C)=C(C(=O)OC(C)C)C1c1cccc2nonc12 (stereo not given),73.1 ± 15,73.6 ± 34
